# “And” between values parts separate entries of the source, which are not always exact repeats. Equal entries are not always repeated. The source made the active and inactive calls.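 How the source made its calls: active means compounds giving at least 50% inhibition in the cell-based MKP-3 phosphatase rescue imaging test; inactive means the rest.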
# System: not listed separately
# Assay: Primary imaging screen for DUSP6 inhibitors that restore phospho-Erk in transfected HeLa cells, chemical complementation (AID 609);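 on inhibition: phospho-Erk level distribution per well compared with pooled transfected vehicle control wells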
# Details: HeLa MKP-3 transfected, phospho-Erk imaging KS statistic; measured here: nuclear pErk red intensity z-score; at 10 µM; stronger effect = higher value; cells stimulated with TPA for 15 min
row,Compound,z-score
1,N#CC1=C(N)N(c2ccccc2)C(c2ccccc2)C1(C#N)C#N (centres undefined),1.5
2,CC(C)NCC(O)COc1cccc2[nH]ccc12 (centres undefined),0.346
3,COCc1cc(=O)[nH]c(Nc2nc3ccccc3o2)n1,-0.93
4,Cn1c(Cl)cnc1C1CC(=O)c2cc(Cl)ccc2O1 (centres undefined),-2.4
5,CCOC(=O)CC(C#N)c1cn(C)c2ccccc12 (centres undefined),0.369
6,CCCC(=O)Nc1ccc(OCC(O)CNC(C)C)c(C(C)=O)c1 (centres undefined),0.31
7,CC1(C)SC2[C@H](NC(=O)C(NC(=O)N3CCNC3=O)c3ccccc3)C(=O)N2C1C(=O)O (some centres undefined),-0.885
8,CCOC(=O)C1=C(CSc2nc(C)cc(C)c2C#N)OC(N)=C(C#N)C1c1cccs1 (centres undefined),-0.564
9,Cc1ccc(N(CC2=NCCN2)c2cccc(O)c2)cc1,-0.739 and 1.17
10,Cc1cc(NS(=O)(=O)c2ccc(N)cc2)no1,1.11
11,O=c1cc(NCc2ccccc2)nc2n1CCCS2,-1.35
12,COc1ccc2c(C)nc(Nc3nc(C)cc(C)n3)nc2c1,-0.248
13,Fc1cc(F)c(F)c(SCCc2ccncc2)c1F,0.0696
14,CN1CCN(C2=Nc3ccccc3Oc3ccc(Cl)cc32)CC1,-0.787
15,Cc1cnc(NC(=O)C2=C(O)c3ccccc3S(=O)(=O)N2C)s1,-1.17
16,COc1cccc2c1C(=O)c1c(O)c3c(c(O)c1C2=O)C[C@@](O)(C(=O)CO)C[C@@H]3O[C@H]1C[C@H](N)[C@H](O)[C@H](C)O1,3.82
17,O=S(=O)(c1cccc2cnccc12)N1CCCNCC1,-2.35
18,CC(C)Cc1ccc(C(C)C(=O)O)cc1 (centres undefined),0.0811
19,C[C@H](CS)C(=O)N1CCC[C@H]1C(=O)O,1.02

row,Compound,z-score
1,COC(=O)C1=C(C)NC(C)=C(C(=O)OC)C1c1ccccc1[N+](=O)[O-],-0.998
2,Nc1ccc(S(=O)(=O)Nc2ncccn2)cc1,1.02
3,COc1ccccc1C1C(C#N)=C(N)Oc2cc(C)n(Cc3ccccn3)c(=O)c21 (centres undefined),-0.154
4,CC(=O)O[C@H]1C(=O)[C@]2(C)[C@H]([C@H](OC(=O)c3ccccc3)[C@]3(O)C[C@H](OC(=O)[C@H](O)[C@@H](NC(=O)c4ccccc4)c4ccccc4)C(C)=C1C3(C)C)[C@]1(OC(C)=O)CO[C@@H]1C[C@@H]2O,0.563
5,CCC(=O)O[C@@H]1CC(=O)O[C@H](C)CC=CC=C[C@@H](O)[C@H](C)C[C@H](CC=O)[C@H](O[C@H]2O[C@H](C)[C@@H](O[C@H]3C[C@@](C)(O)[C@@H](OC(=O)CC)[C@H](C)O3)[C@H](N(C)C)[C@H]2O)[C@H]1OC,-1.92
6,CCCn1c(=O)[nH]c(=O)c2[nH]cnc21,0.0338
7,CC[N+](C)(C)Cc1ccccc1Br,0.336
8,COC(=O)c1cc(=O)n2c(-c3ccc(OC)cc3)csc2n1,-1.12
9,COc1ccccc1OCC(O)COC(N)=O (centres undefined),1.17
10,COc1cc2nc(N3CCN(C(=O)c4ccco4)CC3)nc(N)c2cc1OC,-1.9
11,Cc1nnc(SCC2=C(C(=O)O)N3C(=O)[C@@H](NC(=O)Cn4cnnn4)[C@H]3SC2)s1,1.89
12,Clc1ccc2c(c1)C(N1CCNCC1)=Nc1ccccc1O2,1.28
13,CC1(C)S[C@@H]2[C@H](NC(=O)[C@H](C(=O)O)c3ccsc3)C(=O)N2[C@H]1C(=O)O,0.566
14,O=C(O)c1cc(=O)c2c(OCC(O)COc3cccc4oc(C(=O)O)cc(=O)c34)cccc2o1,-0.69
15,CC[C@H]1OC(=O)C[C@@H](O)[C@H](C)[C@@H](O[C@@H]2O[C@H](C)C[C@H](N(C)C)[C@H]2O)[C@@H](CC=O)C[C@@H](C)C(=O)C=C[C@]2(C)O[C@H]2[C@@H]1C,-0.416
16,O=C(O)CCNC(=O)c1ccccc1,-1.08
17,CC[C@H](C)C(=O)O[C@H]1C[C@@H](C)C=C2C=C[C@H](C)[C@H](CC[C@@H]3C[C@@H](O)CC(=O)O3)[C@H]21,-0.22
18,Cc1ccc(C2C3CN(C(C)C)CC=C3C(C#N)=C(N)C2(C#N)C#N)cc1 (centres undefined),0.446

# Target: Dual specificity protein phosphatase 6 (Homo sapiens) (UniProt Q16828)
# Sequence (Q16828 whole entry, looked up): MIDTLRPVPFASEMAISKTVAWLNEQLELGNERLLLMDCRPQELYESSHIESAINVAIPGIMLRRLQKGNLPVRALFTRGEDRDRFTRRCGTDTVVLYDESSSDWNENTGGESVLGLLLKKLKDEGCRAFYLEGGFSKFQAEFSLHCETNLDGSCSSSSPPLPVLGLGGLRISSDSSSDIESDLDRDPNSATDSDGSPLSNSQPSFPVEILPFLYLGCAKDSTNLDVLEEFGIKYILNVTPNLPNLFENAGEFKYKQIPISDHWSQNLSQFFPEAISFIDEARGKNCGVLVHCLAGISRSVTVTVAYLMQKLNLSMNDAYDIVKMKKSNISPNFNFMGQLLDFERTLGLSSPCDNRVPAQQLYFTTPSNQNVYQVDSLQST
# Assay: as above
# Details: HeLa MKP-3 transfected, phospho-Erk imaging KS statistic; at 10 µM; stronger effect = higher value; cells stimulated with TPA for 15 min
row,Compound,inhibition
1,N#CC1=C(N)N(c2ccccc2)C(c2ccccc2)C1(C#N)C#N (centres undefined),-6.59% (inactive)
2,CC(C)NCC(O)COc1cccc2[nH]ccc12 (centres undefined),3.45% (inactive)
3,COCc1cc(=O)[nH]c(Nc2nc3ccccc3o2)n1,-2.09% (inactive)
4,Cn1c(Cl)cnc1C1CC(=O)c2cc(Cl)ccc2O1 (centres undefined),15.9% (inactive)
5,CCOC(=O)CC(C#N)c1cn(C)c2ccccc12 (centres undefined),-7.28% (inactive)
6,CCCC(=O)Nc1ccc(OCC(O)CNC(C)C)c(C(C)=O)c1 (centres undefined),11.3% (inactive)
7,CC1(C)SC2[C@H](NC(=O)C(NC(=O)N3CCNC3=O)c3ccccc3)C(=O)N2C1C(=O)O (some centres undefined),15.3% (inactive)
8,CCOC(=O)C1=C(CSc2nc(C)cc(C)c2C#N)OC(N)=C(C#N)C1c1cccs1 (centres undefined),-2.47% (inactive)
9,Cc1ccc(N(CC2=NCCN2)c2cccc(O)c2)cc1,5.79% (inactive)
10,Cc1cc(NS(=O)(=O)c2ccc(N)cc2)no1,-5.24% (inactive)
11,O=c1cc(NCc2ccccc2)nc2n1CCCS2,-4.7% (inactive)
12,COc1ccc2c(C)nc(Nc3nc(C)cc(C)n3)nc2c1,-5.95% (inactive)
13,Fc1cc(F)c(F)c(SCCc2ccncc2)c1F,-7.28% (inactive)
14,CN1CCN(C2=Nc3ccccc3Oc3ccc(Cl)cc32)CC1,14.6% (inactive)
15,Cc1cnc(NC(=O)C2=C(O)c3ccccc3S(=O)(=O)N2C)s1,30.1% (inactive)
16,COc1cccc2c1C(=O)c1c(O)c3c(c(O)c1C2=O)C[C@@](O)(C(=O)CO)C[C@@H]3O[C@H]1C[C@H](N)[C@H](O)[C@H](C)O1,96.1% (active)
17,O=S(=O)(c1cccc2cnccc12)N1CCCNCC1,21.2% (inactive)
18,CC(C)Cc1ccc(C(C)C(=O)O)cc1 (centres undefined),-0.828% (inactive)
19,C[C@H](CS)C(=O)N1CCC[C@H]1C(=O)O,12.4% (inactive)

row,Compound,inhibition
1,COC(=O)C1=C(C)NC(C)=C(C(=O)OC)C1c1ccccc1[N+](=O)[O-],13.3% (inactive)
2,Nc1ccc(S(=O)(=O)Nc2ncccn2)cc1,5.79% (inactive)
3,COc1ccccc1C1C(C#N)=C(N)Oc2cc(C)n(Cc3ccccn3)c(=O)c21 (centres undefined),0.671% (inactive)
4,CC(=O)O[C@H]1C(=O)[C@]2(C)[C@H]([C@H](OC(=O)c3ccccc3)[C@]3(O)C[C@H](OC(=O)[C@H](O)[C@@H](NC(=O)c4ccccc4)c4ccccc4)C(C)=C1C3(C)C)[C@]1(OC(C)=O)CO[C@@H]1C[C@@H]2O,-2.46% (inactive)
5,CCC(=O)O[C@@H]1CC(=O)O[C@H](C)CC=CC=C[C@@H](O)[C@H](C)C[C@H](CC=O)[C@H](O[C@H]2O[C@H](C)[C@@H](O[C@H]3C[C@@](C)(O)[C@@H](OC(=O)CC)[C@H](C)O3)[C@H](N(C)C)[C@H]2O)[C@H]1OC,11.3% (inactive)
6,CCCn1c(=O)[nH]c(=O)c2[nH]cnc21,19% (inactive)
7,CC[N+](C)(C)Cc1ccccc1Br,11.3% (inactive)
8,COC(=O)c1cc(=O)n2c(-c3ccc(OC)cc3)csc2n1,1.98% (inactive)
9,COc1ccccc1OCC(O)COC(N)=O (centres undefined),19% (inactive)
10,COc1cc2nc(N3CCN(C(=O)c4ccco4)CC3)nc(N)c2cc1OC,9.37% (inactive)
11,Cc1nnc(SCC2=C(C(=O)O)N3C(=O)[C@@H](NC(=O)Cn4cnnn4)[C@H]3SC2)s1,-6.41% (inactive)
12,Clc1ccc2c(c1)C(N1CCNCC1)=Nc1ccccc1O2,-7.45% (inactive)
13,CC1(C)S[C@@H]2[C@H](NC(=O)[C@H](C(=O)O)c3ccsc3)C(=O)N2[C@H]1C(=O)O,7.39% (inactive)
14,O=C(O)c1cc(=O)c2c(OCC(O)COc3cccc4oc(C(=O)O)cc(=O)c34)cccc2o1,5.42% (inactive)
15,CC[C@H]1OC(=O)C[C@@H](O)[C@H](C)[C@@H](O[C@@H]2O[C@H](C)C[C@H](N(C)C)[C@H]2O)[C@@H](CC=O)C[C@@H](C)C(=O)C=C[C@]2(C)O[C@H]2[C@@H]1C,7.39% (inactive)
16,O=C(O)CCNC(=O)c1ccccc1,17.3% (inactive)
17,CC[C@H](C)C(=O)O[C@H]1C[C@@H](C)C=C2C=C[C@H](C)[C@H](CC[C@@H]3C[C@@H](O)CC(=O)O3)[C@H]21,21.2% (inactive)
18,Cc1ccc(C2C3CN(C(C)C)CC=C3C(C#N)=C(N)C2(C#N)C#N)cc1 (centres undefined),70.4% (inactive)
